# Measurements reported in ChEMBL document CHEMBL1201862, “PubChem BioAssay data set” (2004).
# Hit rate of the full screen: of about 400,000 compounds, about 2,100 (0.53%) were called active. About 14% were inconclusive and are not listed. This is one part of a sample in which actives are shown more often than they occur. The rule behind the calls is not given here.
# Target: Ataxin-2 (Homo sapiens) (UniProt Q99700)
# Assay: qHTS for Inhibitors of ATXN expression.
# Type: functional
# Ataxin-2 (Homo sapiens), sequence (Q99700 whole entry): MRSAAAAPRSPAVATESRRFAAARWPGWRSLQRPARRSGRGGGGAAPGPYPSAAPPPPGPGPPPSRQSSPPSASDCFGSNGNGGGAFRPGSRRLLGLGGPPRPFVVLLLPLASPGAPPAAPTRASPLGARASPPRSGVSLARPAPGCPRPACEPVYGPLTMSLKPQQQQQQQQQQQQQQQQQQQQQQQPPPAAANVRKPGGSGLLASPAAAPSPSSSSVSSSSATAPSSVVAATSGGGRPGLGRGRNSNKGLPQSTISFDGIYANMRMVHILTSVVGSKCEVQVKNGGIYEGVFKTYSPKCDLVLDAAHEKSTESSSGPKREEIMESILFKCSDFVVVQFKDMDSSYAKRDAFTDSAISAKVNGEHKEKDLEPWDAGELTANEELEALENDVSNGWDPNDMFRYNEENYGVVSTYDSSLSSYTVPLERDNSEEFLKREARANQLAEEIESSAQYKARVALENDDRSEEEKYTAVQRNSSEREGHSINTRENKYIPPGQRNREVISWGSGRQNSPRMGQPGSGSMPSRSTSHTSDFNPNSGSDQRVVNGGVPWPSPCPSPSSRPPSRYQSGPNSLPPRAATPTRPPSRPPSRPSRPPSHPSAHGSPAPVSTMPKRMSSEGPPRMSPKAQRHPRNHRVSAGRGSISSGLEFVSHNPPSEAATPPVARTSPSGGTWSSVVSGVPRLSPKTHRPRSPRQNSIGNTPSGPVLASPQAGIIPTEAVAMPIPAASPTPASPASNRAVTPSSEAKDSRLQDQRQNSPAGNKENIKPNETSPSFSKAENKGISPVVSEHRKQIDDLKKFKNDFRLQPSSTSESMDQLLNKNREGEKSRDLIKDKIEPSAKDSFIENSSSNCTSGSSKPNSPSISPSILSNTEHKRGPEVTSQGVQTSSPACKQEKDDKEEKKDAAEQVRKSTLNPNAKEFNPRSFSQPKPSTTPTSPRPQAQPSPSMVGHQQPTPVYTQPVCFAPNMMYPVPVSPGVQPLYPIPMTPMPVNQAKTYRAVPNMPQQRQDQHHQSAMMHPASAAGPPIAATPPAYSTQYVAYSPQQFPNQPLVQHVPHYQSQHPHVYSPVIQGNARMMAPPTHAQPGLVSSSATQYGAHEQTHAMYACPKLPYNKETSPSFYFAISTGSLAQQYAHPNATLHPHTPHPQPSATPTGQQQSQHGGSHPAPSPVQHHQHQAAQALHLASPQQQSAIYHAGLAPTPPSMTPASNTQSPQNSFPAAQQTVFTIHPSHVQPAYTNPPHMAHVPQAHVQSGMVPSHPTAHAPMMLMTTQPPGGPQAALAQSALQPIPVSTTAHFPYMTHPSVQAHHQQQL
row,SMILES,Potency
1,N#CCC(=O)N/N=C/c1cc(-c2ccccc2)n(-c2ccc(Cl)cc2)c1-c1ccccc1,inactive
2,Cc1[nH]n(-c2nc(-c3ccc(Cl)cc3)cs2)c(=O)c1N=Nc1ccc(O)cc1,26.7 µM (active)
3,Cc1cc(C)n(-c2ccc(C(=O)Nc3ccc(C)c(S(=O)(=O)N4CCOCC4)c3)cc2)n1,12.6 µM (active)
4,COC(=O)c1ccc(S(=O)(=O)NCc2ccco2)o1,inactive
5,Cc1nn(-c2ccccc2)c(Cl)c1C(=O)N1CCN(c2ncnc3c2cnn3-c2ccccc2)CC1,31.6 µM (active)
6,COc1ccc(-c2oc(NC(=O)CCl)c(C#N)c2-c2ccc(OC)cc2)cc1,31.6 µM (active)
7,N#CC(Sc1ccccn1)c1ccc(Cl)cc1 (stereo unspecified),inactive
8,COc1cc(/C=N/Nc2nc(-c3ccc(S(=O)(=O)N(C)C)cc3)cs2)ccc1O,35.5 µM (active)
9,O=C1CCC([N+](=O)[O-])C(c2ccc3c(c2)OCO3)N1 (stereo unspecified),inactive
10,CC(C)CN(CC(C)C)C(S)=Nc1ccc(Cl)cc1,inactive
11,CC(C)(C)C(=O)Nc1ccc2nc(SCc3ccccc3)sc2c1,31.6 µM (active)
12,Cn1c(N)c(C(=O)CN2CCc3ccccc3C2)c(=O)n(C)c1=O,inactive
13,CCC(C)Sc1cccc(-c2nc3cnccn3c2NC2CCCCC2)c1 (stereo unspecified),inactive
14,CCOc1cc(/C=C(\C#N)c2nc(-c3cccs3)c(NC(C)=O)s2)ccc1O,inactive
15,COc1ccc(C2=CC(c3cccc(C)c3)n3nnnc3N2)cc1 (stereo unspecified),inactive
16,COCCCNc1nc2c(-c3cccc(C)c3)nnn2c2ccccc12,inactive

row,SMILES,Potency
1,O=C(CCc1ccc(O)cc1)N/N=C/c1coc2ccccc2c1=O,inactive
2,COc1ccccc1NC(=O)c1sc2nc(Cc3ccccc3)cc(C(F)(F)F)c2c1N,inactive
3,COc1ccccc1N(C(C)=O)C1=C(Cl)C(=O)c2ccccc2C1=O,inactive
4,Cc1onc(-c2c(Cl)cccc2Cl)c1C(=O)NNC(=O)c1c(-c2c(Cl)cccc2Cl)noc1C,inactive
5,O=C(O)c1ccc(NS(=O)(=O)c2ccc(N3CCCC3)c([N+](=O)[O-])c2)cc1,inactive
6,COCC(C)OC(=O)c1c(N)n(CC(C)C)c2nc3ccccc3nc12 (stereo unspecified),inactive
7,O=C(Cn1ncc(Cl)c(Cl)c1=O)N1CCN(Cc2ccccc2)CC1,39.8 µM (active)
8,Cc1oc(-c2cccc(NC(=O)c3ccccn3)c2)nc1CNC(=O)C#Cc1ccccc1,inactive
9,CC1CC(Nc2ccccc2)c2ccccc2N1C(=O)c1ccncc1 (stereo unspecified),inactive
10,CCOC(=O)N1CCN(c2nc(-c3ccccc3)c3ccccc3n2)CC1,inactive
11,COc1cccc(-c2cnc3c(NC=O)cc(-c4ccc(N(C)C)cc4)cn23)c1,inactive
12,CC(=O)C1=C(C)NC(SCC(=O)Nc2nc3ccccc3s2)=C(C#N)C1c1ccc(Cl)cc1 (stereo unspecified),inactive
13,Cc1cccc(N/N=C(\C=O)C(=O)c2ccc(Br)cc2)c1,31.6 µM (active)
14,CC(=O)Nc1ccc(NS(=O)(=O)c2cc(-c3cnc(C4CC4)o3)ccc2C)cc1,inactive
15,CCCC(=O)NC(c1ccc(OC)cc1)c1ccc2cccnc2c1O (stereo unspecified),inactive
